# Experimental data taken from PubChem BioAssay (EPA / NIEHS).
# “And” between values parts separate entries of the source, which are not always exact repeats. Equal values may be shown once. Records with an inconclusive call do not appear. Where a structure was tested more than once in an assay, its records may differ in their call. The source made the active and inactive calls. Rule for the calls: active = hit-call score of the fitted dose curve at least 0.9, where 1 is the maximum; inconclusive = response in the unintended direction; inactive = score below 0.9.
# Key:
# [1] = molecular target: human Vasopressin 1A Receptor (V1A), AVPR1A (gene 552) (UniProt P37288); experiment: NVS_GPCR_hV1A: NovaScreen (NVS) G Protein-Coupled Receptor Assay for human Vasopressin 1A Receptor (V1A) (AID 2283284)
# human Vasopressin 1A Receptor (V1A), AVPR1A (gene 552), sequence (P37288 whole entry, looked up): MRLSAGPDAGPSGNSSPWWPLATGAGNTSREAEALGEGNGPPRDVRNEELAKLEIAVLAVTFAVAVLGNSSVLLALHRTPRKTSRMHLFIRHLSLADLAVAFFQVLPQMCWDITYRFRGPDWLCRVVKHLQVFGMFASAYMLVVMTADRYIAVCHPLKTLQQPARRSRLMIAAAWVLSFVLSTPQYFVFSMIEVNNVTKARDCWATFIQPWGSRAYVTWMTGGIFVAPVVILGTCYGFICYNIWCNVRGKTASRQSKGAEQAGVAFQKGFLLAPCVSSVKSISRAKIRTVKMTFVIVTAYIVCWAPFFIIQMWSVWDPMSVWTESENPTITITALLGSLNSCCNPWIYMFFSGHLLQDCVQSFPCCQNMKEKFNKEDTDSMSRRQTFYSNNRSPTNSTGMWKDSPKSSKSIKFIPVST
# Procedure, shortened: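 Cell-free radioligand displacement on human platelet preparations, 1.5 h incubation, filter-based scintillation counting. Chemicals first tested in duplicate at 25 uM; actives then run in concentration-response up to 50 uM, loss of signal fitted against DMSO.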
# [2] = molecular target: rat Serotonin, 5-Hydroxytryptamine Receptor 1 (5HT1), Non-Selective Binding, Htr1a (gene 24473) (UniProt P19327); experiment: NVS_GPCR_r5HT1_NonSelective: NovaScreen (NVS) G Protein-Coupled Receptor Assay for rat Serotonin, 5-Hydroxytryptamine Receptor 1 (5HT1), Non-Selective Binding (AID 2283286)
# rat Serotonin, 5-Hydroxytryptamine Receptor 1 (5HT1), Non-Selective Binding, Htr1a (gene 24473), sequence (P19327 whole entry, looked up): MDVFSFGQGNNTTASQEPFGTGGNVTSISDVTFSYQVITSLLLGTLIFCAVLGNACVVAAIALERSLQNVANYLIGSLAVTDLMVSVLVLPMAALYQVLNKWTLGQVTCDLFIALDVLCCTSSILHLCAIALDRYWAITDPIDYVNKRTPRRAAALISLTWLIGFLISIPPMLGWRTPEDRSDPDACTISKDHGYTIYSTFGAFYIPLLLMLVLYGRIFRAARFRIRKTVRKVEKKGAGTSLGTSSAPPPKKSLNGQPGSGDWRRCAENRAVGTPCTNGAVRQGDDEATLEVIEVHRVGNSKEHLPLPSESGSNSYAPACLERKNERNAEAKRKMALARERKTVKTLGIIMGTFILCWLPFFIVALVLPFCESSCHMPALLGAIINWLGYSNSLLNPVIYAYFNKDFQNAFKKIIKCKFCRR
# Procedure, shortened: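 Rat cortical membranes, radioligand displacement, 1 h incubation, read by filter scintillation. Primary screen in duplicate at 25 uM. Hits (e.g. ≥30% inhibition) went to concentration-response up to 50 uM, fitted as loss of binding versus DMSO.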
# [3] = test system: rabbit Platelet Activating Factor Receptor (PAF), gene 100354046; experiment: NVS_GPCR_rabPAF: NovaScreen (NVS) G Protein-Coupled Receptor Assay for rabbit Platelet Activating Factor Receptor (PAF) (AID 2283287)
# Procedure, shortened: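 Rabbit platelet membrane preparation; radioligand displacement read by filter-based scintillation counting 1 h after dosing, loss of signal versus DMSO. Primary screen in duplicate at 25 uM, actives followed up in concentration series.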
# [4] = molecular target: human Opioid Receptor Mu (Opiate Mu), OPRM1 (gene 4988) (UniProt P35372); experiment: NVS_GPCR_hOpiate_mu: NovaScreen (NVS) G Protein-Coupled Receptor Assay for human Opioid Receptor Mu (Opiate Mu) (AID 2283290);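 note: hits lower bound tracer signal versus DMSO meaning displacement of the ligand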
# human Opioid Receptor Mu (Opiate Mu), OPRM1 (gene 4988), sequence (P35372 whole entry, looked up): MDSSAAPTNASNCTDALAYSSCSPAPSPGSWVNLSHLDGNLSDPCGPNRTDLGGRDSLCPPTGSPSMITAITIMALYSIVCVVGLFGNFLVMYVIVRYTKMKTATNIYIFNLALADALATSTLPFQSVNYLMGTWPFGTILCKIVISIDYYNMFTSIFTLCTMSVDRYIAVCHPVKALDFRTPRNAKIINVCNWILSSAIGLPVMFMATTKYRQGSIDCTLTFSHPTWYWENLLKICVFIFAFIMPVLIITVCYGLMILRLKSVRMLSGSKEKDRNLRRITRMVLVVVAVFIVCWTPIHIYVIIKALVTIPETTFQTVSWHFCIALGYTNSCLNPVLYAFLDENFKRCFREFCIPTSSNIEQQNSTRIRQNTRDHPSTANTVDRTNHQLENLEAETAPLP
# Procedure, shortened: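 Here, radioligand binding to CHO-extracted receptor was measured after 2.5 h using filter-based scintillation detection. Initial single-concentration screening used 25 uM in duplicate with plate controls; confirmed actives went to concentration-response testing.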
# [5] = molecular target: guinea pig Bradykinin Receptor B2 (BK2), BDKRB2 (gene 100135486) (UniProt O70526); experiment: NVS_GPCR_gBK2: NovaScreen (NVS) G Protein-Coupled Receptor Assay for guinea pig Bradykinin Receptor B2 (BK2) (AID 2283292)
# guinea pig Bradykinin Receptor B2 (BK2), BDKRB2 (gene 100135486), sequence (O70526 whole entry, looked up): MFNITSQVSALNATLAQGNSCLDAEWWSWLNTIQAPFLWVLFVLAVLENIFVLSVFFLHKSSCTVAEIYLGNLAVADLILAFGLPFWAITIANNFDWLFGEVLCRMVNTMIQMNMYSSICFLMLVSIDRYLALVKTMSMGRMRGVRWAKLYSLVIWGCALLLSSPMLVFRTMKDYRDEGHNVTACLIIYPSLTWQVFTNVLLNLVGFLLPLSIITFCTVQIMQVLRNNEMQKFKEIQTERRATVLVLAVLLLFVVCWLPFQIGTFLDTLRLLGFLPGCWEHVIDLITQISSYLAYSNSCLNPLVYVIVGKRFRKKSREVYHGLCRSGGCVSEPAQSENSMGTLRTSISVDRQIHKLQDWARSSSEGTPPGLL
# Description: (§1) NVS_GPCR_gBK2 is a biochemical, single-readout assay that uses extracted gene-proteins from Guinea pig ileum membranes in a tissue-based cell-free assay. Measurements were taken 1 hour after chemical dosing in a 48-well plate.NVS_GPCR_gBK2 is one of one assay component(s) measured or calculated from the NVS_GPCR_gBK2 assay. It is designed to make measurements of radioligand binding, a form of binding reporter, as detected with scintillation counting signals by Filter-based radiodetection technology.Data from the assay component NVS_GPCR_gBK2 was analyzed into 1 assay endpoint. This assay endpoint, NVS_GPCR_gBK2, was analyzed in the positive analysis fitting direction relative to DMSO as the negative control and baseline of activity. Using a type of binding reporter, loss-of-signal activity can be used to understand changes in the binding as they relate to the gene Bdkrb2. Furthermore, this assay endpoint can be referred to as a primary readout, because the performed assay has only produced 1 assay endpoint. To generalize the intended target to other relatable targets, this assay endpoint is annotated to the gpcr intended target family, where the subfamily is rhodopsin-like receptor.
# (§2) Binding assays used specific radioligands (tritiated, iodinated) with non-radioactive competitive displacement ligands in agonist or antagonist protocols (as indicated) and various reference compounds and inhibitors to titrate specific binding to receptors and transporters. Most enzyme assays (CYPs, kinases, phosphatases, proteases, HDACs) used recombinant protein and specific substrates (fluorescence mostly, some colorimetric and radioactive) and inhibitors, followed by a biochemical separation of substrate and product. All assays for the biochemical HTS were initially run in duplicate at a single concentration (10 uM for CYP450 assays and 25 uM for all others). […]
# [6] = molecular target: rat Adrenergic, Alpha 1, Non-selective Receptor (Adra1), Adra1a (gene 29412) (UniProt P43140); experiment: NVS_GPCR_rAdra1_NonSelective: NovaScreen (NVS) G Protein-Coupled Receptor Assay for rat Adrenergic, Alpha 1, Non-selective Receptor (Adra1) (AID 2283289)
# rat Adrenergic, Alpha 1, Non-selective Receptor (Adra1), Adra1a (gene 29412), sequence (P43140 whole entry, looked up): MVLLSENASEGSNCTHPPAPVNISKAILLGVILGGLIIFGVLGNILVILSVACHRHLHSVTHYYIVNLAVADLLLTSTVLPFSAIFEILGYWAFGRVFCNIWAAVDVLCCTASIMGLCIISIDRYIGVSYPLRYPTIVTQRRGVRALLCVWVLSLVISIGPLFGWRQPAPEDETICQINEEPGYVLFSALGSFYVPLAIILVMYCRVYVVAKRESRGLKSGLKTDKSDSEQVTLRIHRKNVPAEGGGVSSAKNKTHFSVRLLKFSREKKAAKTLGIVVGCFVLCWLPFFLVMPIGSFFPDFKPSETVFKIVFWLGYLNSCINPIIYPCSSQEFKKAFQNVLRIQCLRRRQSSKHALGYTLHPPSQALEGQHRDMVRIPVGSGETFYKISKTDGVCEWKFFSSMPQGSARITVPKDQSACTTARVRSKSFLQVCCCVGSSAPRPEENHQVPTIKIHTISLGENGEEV
# Description: as §1, with “NVS_GPCR_rAdra1_NonSelective” for “NVS_GPCR_gBK2”, “Rat forebrain” for “Guinea pig ileum”, “plate.NVS_GPCR_rAdra1_NonSelective” for “plate.NVS_GPCR_gBK2”, “NVS_GPCR_rAdra1_NonSelective,” for “NVS_GPCR_gBK2,”, “Adra1a.” for “Bdkrb2.”
# as §2
# [7] = molecular target: human Thromboxane A2 Receptor (TXA2), TBXA2R (gene 6915) (UniProt P21731); experiment: NVS_GPCR_hTXA2: NovaScreen (NVS) G Protein-Coupled Receptor Assay for human Thromboxane A2 Receptor (TXA2) (AID 2283282);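 note: actives reduce bound radioligand signal relative to DMSO baseline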
# human Thromboxane A2 Receptor (TXA2), TBXA2R (gene 6915), sequence (P21731 whole entry, looked up): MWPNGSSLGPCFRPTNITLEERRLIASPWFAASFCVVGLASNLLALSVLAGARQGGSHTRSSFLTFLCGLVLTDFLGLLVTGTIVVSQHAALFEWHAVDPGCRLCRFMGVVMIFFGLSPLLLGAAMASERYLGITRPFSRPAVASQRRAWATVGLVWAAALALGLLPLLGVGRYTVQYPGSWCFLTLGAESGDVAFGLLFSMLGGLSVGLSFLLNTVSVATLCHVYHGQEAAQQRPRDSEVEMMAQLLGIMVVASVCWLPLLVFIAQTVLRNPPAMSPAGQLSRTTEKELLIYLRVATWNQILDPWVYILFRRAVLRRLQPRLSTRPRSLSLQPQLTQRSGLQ
# Procedure, shortened: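 Filter scintillation counting of bound radioligand, human platelet protein, 1 h exposure. Single-concentration duplicates (25 uM) first, concentration-response follow-up for actives. Binding loss scored against DMSO baseline.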
# [8] = test system: 5-hydroxytryptamine receptor 2C (pig); experiment: NVS_GPCR_p5HT2C: NovaScreen (NVS) G Protein-Coupled Receptor Assay for pig Serotonin, 5-Hydroxytryptamine Receptor 2C (5HT2C) (AID 2283288)
# Procedure, shortened: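 Pig choroid plexus membranes; radioligand competitive binding, filter-based scintillation counting, read 1 h after dosing. Primary screen in duplicate at 25 uM; actives then run as concentration series; loss of signal versus DMSO baseline.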
# [9] = molecular target: mouse Cholecystokinin, CCK2 Receptor (CCKB), Cckbr (gene 12426) (UniProt P56481); experiment: NVS_GPCR_mCKKBCentral: NovaScreen (NVS) G Protein-Coupled Receptor Assay for mouse Cholecystokinin, CCK2 Receptor (CCKB) (AID 2283293)
# mouse Cholecystokinin, CCK2 Receptor (CCKB), Cckbr (gene 12426), sequence (P56481 whole entry, looked up): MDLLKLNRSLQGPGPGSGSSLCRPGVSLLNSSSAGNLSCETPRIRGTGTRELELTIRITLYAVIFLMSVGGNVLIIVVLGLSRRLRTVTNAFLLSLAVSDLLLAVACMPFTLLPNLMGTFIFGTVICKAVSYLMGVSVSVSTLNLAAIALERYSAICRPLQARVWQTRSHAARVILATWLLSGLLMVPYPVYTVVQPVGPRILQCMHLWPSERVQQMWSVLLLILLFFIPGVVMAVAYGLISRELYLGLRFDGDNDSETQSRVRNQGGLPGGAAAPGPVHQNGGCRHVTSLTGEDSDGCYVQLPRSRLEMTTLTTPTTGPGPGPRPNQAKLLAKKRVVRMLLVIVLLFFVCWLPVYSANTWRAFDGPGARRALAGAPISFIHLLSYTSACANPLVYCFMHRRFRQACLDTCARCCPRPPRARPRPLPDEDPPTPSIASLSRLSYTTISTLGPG
# Procedure, shortened: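 Radioligand displacement binding on mouse forebrain membranes, 2 h exposure, filter-based scintillation counting. Primary screen in duplicate at 25 uM; actives (e.g. ≥30% inhibition) retested in concentration-response up to 50 uM; loss of binding signal relative to DMSO.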
# [10] = molecular target: human Orphanin, Opioid Related Nociceptin Receptor 1 (ORL1), OPRL1 (gene 4987) (UniProt P41146); experiment: NVS_GPCR_hORL1: NovaScreen (NVS) G Protein-Coupled Receptor Assay for human Orphanin, Opioid Related Nociceptin Receptor 1 (ORL1) (AID 2283283)
# human Orphanin, Opioid Related Nociceptin Receptor 1 (ORL1), OPRL1 (gene 4987), sequence (P41146 whole entry, looked up): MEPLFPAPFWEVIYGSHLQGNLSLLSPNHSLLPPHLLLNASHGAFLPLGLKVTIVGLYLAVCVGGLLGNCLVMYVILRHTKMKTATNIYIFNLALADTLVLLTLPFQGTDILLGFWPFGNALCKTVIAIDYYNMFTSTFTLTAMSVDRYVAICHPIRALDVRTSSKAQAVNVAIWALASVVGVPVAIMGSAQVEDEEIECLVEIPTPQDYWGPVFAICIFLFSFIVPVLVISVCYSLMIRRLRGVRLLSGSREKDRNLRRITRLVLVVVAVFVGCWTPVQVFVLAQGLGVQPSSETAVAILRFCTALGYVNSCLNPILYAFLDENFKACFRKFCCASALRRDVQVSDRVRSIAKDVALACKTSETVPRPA
# Procedure, shortened: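 Filter-based radioligand displacement with receptor extracted from HEK293 cells, read 1 hour after dosing by scintillation counting. Duplicate single-point screen at 25 uM; qualifying chemicals then run in concentration-response to 50 uM, analysed relative to DMSO.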
smiles,measurement,setting,value
S=C(S)NCCNC(=S)S.[Mn+2].[S-]C([S-])=NCCN=C([S-])[S-].[Zn+2],outcome,[1],inactive
same,outcome,[2],inactive
same,outcome,[3],inactive
same,AC50,[4],154 nM (active) and 3.46 µM (active) and 9.37 µM (active)
same,outcome,[4],inactive
same,AC50,[5],9.72 µM (active) and 9.3 µM (active) and 26.6 µM (active)
COC(=O)CSc1cc(N=c2sc(=O)n3n2CCCC3)c(F)cc1Cl,outcome,[2],inactive
same,outcome,[6],inactive
Oc1ccc(C(c2ccc(O)cc2)C(Cl)(Cl)Cl)cc1,outcome,[6],inactive
same,AC50,[4],3.58 µM (active)
CC(C)(c1ccc(O)cc1)c1ccc(O)cc1,AC50,[7],10.3 µM (active) and 5.04 µM (active)
same,outcome,[7],inactive
same,AC50,[8],18.6 µM (active) and 19 µM (active)
same,AC50,[4],15.3 µM (active) [middle of 4 runs]
same,outcome,[4],inactive
same,AC50,[9],31.2 µM (active) and 19.2 µM (active) and 16.3 µM (active)
S=C([S-])NCCNC(=S)[S-].[Mn+2],outcome,[1],inactive
same,outcome,[3],inactive
same,AC50,[4],3.16 µM (active)
same,AC50,[5],30.5 µM (active)
COC(=O)c1c(Cl)nn(C)c1S(=O)(=O)NC(=O)Nc1nc(OC)cc(OC)n1,outcome,[3],inactive
C=CCOC(Cn1ccnc1)c1ccc(Cl)cc1Cl (centres undefined),AC50,[4],11.2 µM (active)
CC(C)(C)[C@@H](O)[C@@H](Cc1ccc(Cl)cc1)n1cncn1,outcome,[3],inactive
COC(=O)c1ccc(CNS(C)(=O)=O)cc1S(=O)(=O)NC(=O)Nc1nc(OC)cc(OC)n1,outcome,[6],inactive
COC(=O)c1cccc(C)c1S(=O)(=O)NC(=O)Nc1nc(OCC(F)(F)F)nc(N(C)C)n1,AC50,[1],1.32 µM (active)
C[C@]12C[C@H](O)[C@H]3[C@@H](CCC4=CC(=O)CC[C@@]43C)[C@@H]1CC[C@@H]2C(=O)CO,AC50,[10],39 µM (active)
CCC(O)=C1C(=O)CC(C(=O)O)CC1=O (centres undefined),outcome,[3],inactive
CCC(C)OC(=O)N1CCCCC1CCO (centres undefined),outcome,[4],inactive
CCCOC(=O)c1ccc(C(=O)OCCC)nc1,outcome,[5],inactive
CC(C)CCCCCCc1ccc(O)cc1,AC50,[4],15.8 µM (active)
O=C(c1ccc(O)cc1O)c1ccc(O)cc1O,AC50,[8],17.4 µM (active)
O=C(O)c1ccccc1,outcome,[1],inactive
CN(C)C(=O)Nc1ccc(Cl)c(Cl)c1,AC50,[7],9.69 µM (active)
CCCCCOC(=O)COc1cc(N2C(=O)C3=C(CCCC3)C2=O)c(F)cc1Cl,outcome,[4],inactive
